Data published in PubChem BioAssay AID1159580 (chemical genetic matrix, 2015).
The campaign covered roughly 5,500 compounds. About 2,000 (36%) were called active. Another 18% or so got no clear call; they are omitted. Cut-off read from the data, not from the text of the source: active = normalized growth mostly below about 0.91 (no sharp cut-off); inconclusive = no clear call, values can overlap the other calls; inactive = mostly above about 0.92. Some of the results follow.

Test: chemical genetic growth profiling, strain panel (AID 1159580);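 note: tested at 20 µM; growth read once vehicle control cultures reached saturation at 30 °C; 1 = growth at the plate median or of vehicle wells; lower values mean less growth of the strain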
Settings: S. cerevisiae deletion strains, growth OD

Measured: normalized growth

N[C@@H](Cc1c[nH]c2ccccc12)C(=O)O
inactive: locus YAL040C, strain CLN3, stronger effect = lower value 1.02 | locus YCL061C, strain MRC1 (second series), stronger effect = lower value 1 | locus YDR150W, strain NUM1, stronger effect = lower value 1.01 | locus YDR363W, strain ESC2, stronger effect = lower value 1.01 | locus YER002W, strain NOP16, stronger effect = lower value 1.01 | locus YGR078C, strain PAC10, stronger effect = lower value 1 | locus YGR229C, strain SMI1, stronger effect = lower value 1.03 | locus YMR307W, strain GAS1, stronger effect = lower value 0.991 | locus YNL128W, strain TEP1, stronger effect = lower value 1 | locus YNL175C, strain NOP13, stronger effect = lower value 0.997 | locus YNL197C, strain WHI3, stronger effect = lower value 0.996 | locus YNL224C, strain SQS1, stronger effect = lower value 1.01 | locus YOR083W, strain WHI5 (second series), stronger effect = lower value 0.996 | locus YPL241C, strain CIN2, stronger effect = lower value 1.01
